From PubChem
This is one part of a sample in which hits are shown more often than they occur.
FECH inh = blocks human mitochondrial ferrochelatase activity; P22830; purified FECH, Ni-mesoporphyrin absorbance 550 nm; calls only at 10 µM (by protocol); 20,000 tested, 3.3% active;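 active = enzyme reaction rate more than 3 SD below the solvent-only control wells on the same plate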;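 note: lower slope than DMSO wells means FECH inhibition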
Target sequence (P22830 whole entry, looked up): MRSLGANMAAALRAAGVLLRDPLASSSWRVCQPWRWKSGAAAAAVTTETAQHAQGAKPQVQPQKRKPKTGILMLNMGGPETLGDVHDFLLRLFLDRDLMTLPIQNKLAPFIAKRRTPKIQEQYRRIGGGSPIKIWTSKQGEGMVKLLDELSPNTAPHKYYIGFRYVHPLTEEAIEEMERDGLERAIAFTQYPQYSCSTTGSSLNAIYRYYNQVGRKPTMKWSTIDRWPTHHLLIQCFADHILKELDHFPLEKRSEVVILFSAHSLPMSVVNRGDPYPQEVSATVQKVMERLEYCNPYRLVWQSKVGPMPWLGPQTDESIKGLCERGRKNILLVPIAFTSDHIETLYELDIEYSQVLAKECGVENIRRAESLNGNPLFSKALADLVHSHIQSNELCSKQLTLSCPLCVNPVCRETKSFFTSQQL
Each line names hits and unclear results; the compound was inactive in the other large screens.

COc1ccc(CC2CN(C/C=C/c3ccccc3)CCO2)cc1 (stereo not given)	none
CCN1C(SCC(=O)Nc2ccc3c(c2)OCCO3)=NS(=O)(=O)c2ccccc21	none
CCN(Cc1ccccc1Cl)C(=O)CCNC(=O)c1ccccc1F	none
COc1ccc(N2C(=O)CCS2(=O)=O)cc1S(=O)(=O)Nc1ncccn1	none
COc1ccc(N2C(=O)CCS2(=O)=O)cc1S(=O)(=O)Nc1ccc(C)c(Br)c1	none
Cc1oc(C(C)C)cc1C(=O)NCCc1nnc(N)s1	none
Cc1ccc(C)c(Nc2c(-c3ccc4c(c3)CCCC4)c(=O)c2=O)c1	FECH inh active
CC(NC(=O)c1ccccc1)c1nc(-c2ccc3c(c2)Sc2ccccc2C(=O)N3C)no1 (stereo not given)	none
Cc1cccc(-c2nc3nc(CN4CCCC4)cc(=O)n3[nH]2)c1	none
COc1cccc(S(=O)(=O)N2CCN(Cc3nc4cccnc4n3-c3cccc(C)c3)CC2)c1	none
O=C1CC2(CCN(C(=O)C/C=C/c3ccccc3)CC2)CN1	none
O=c1c(Nc2ccc(F)cc2Cl)c(-c2ccc3c(c2)CCCC3)c1=O	FECH inh active
CCC(=O)Nc1nc2n(n1)C(c1ccc(Cl)cc1)C=C(c1ccccc1)N2 (stereo not given)	none
CC(NC(=O)c1nc2ccccc2n(C)c1=O)c1ccccc1 (stereo not given)	none
Cc1nc(CN2C(=O)NC(Cc3ccc(F)cc3)(C3CCNCC3)C2=O)co1 (stereo not given)	none
CCOc1ccc(CCNC(=O)c2cccn2-c2nnc(N3CCCCC3)s2)cc1	none
COc1cccc2c1OCCCN(C(=O)c1nc3ncccn3n1)C2	none
CCN(CC)c1ncc(NS(=O)(=O)c2ccc(C)cc2C)cc1C(=O)O	none
Cc1ccc2cc(-c3noc(CCC(=O)Nc4nnc(C)s4)n3)c(=O)[nH]c2c1	none
Cc1ccc(CNC(=O)CN2C(=O)C3CCCCN3C(=O)c3ccccc32)cc1 (stereo not given)	none
CCOc1ccc(Nc2c(-c3ccc4c(c3)CCCC4)c(=O)c2=O)cc1	none
COCCCNc1nc(Nc2cc(C)cc(C)c2)c2cnn(-c3ccccc3)c2n1	none
Cc1ccc(CN2CCCN(CC(=O)NCc3ccccc3Cl)S2(=O)=O)cc1	FECH inh active
CCC(=O)Oc1ccc(Nc2cc(C)nc3nc(-c4cccnc4)nn23)cc1	none
CCC(=O)Nc1ccccc1-c1nnc(SCC(=O)Nc2ccc(Cl)c(Cl)c2)[nH]c1=O	none
CN(C)Cc1cccc(C(=O)Nc2ccc3c(c2)CC(=O)N3)c1	none
CC(C)c1ccc(NC(=O)CN2C(=O)CN(C)C(=O)c3ccccc32)cc1	none
CCOc1ccccc1NC(=O)CN1CCN(Cc2ccccc2Cl)S1(=O)=O	none
CSc1nc(NCc2ccc(Cl)cc2)c(C#N)c(-c2ccc(C)cc2)n1	none
O=C(CN1CCCN(Cc2ccccc2)S1(=O)=O)NCc1ccc(Cl)cc1	none
O=C(NCc1cccc(Br)c1)c1nc(N2CCCC2)c2oc3ccccc3c2n1	none
Cc1nc(C(=O)N2CCC3(CC2)Nc2ccccc2NC3=O)cs1	none
COc1ccc(CNC(=O)C2CCCN2S(=O)(=O)c2ccc3c(c2)CCCC(=O)N3)cc1 (stereo not given)	none
Cc1nc(SCC(=O)NCC(O)Cc2ccccc2)n[nH]1 (stereo not given)	none
COc1ccc(OCc2nc(C(=O)N3CCNCC3c3ccccc3)co2)cc1 (stereo not given)	none
CSc1nc(NCc2ccc(Cl)cc2)c(C#N)c(-c2ccccc2)n1	none
Cc1cccc(NC(=O)CN2CCN(Cc3ccccc3C)S2(=O)=O)c1	none
CCN(C(=O)c1coc(COc2ccc(OC)cc2)n1)[C@H]1COC[C@@H]1O	none
CC(C)c1cc(=O)n2[nH]c(CNc3ccccc3)nc2n1	FECH inh active
O=C(Nc1nc2n(n1)C(c1ccc(Cl)cc1)C=C(c1ccccc1)N2)c1ccc(F)cc1 (stereo not given)	none
CCN1CCN(C(=O)CN2C(=O)C3CCCCN3c3ccc(C(=O)N(C)C)cc32)CC1 (stereo not given)	none
CCN(C(C)=O)C1CCN(c2nc(C)nc3sccc23)C1 (stereo not given)	none
CN(CCC(C)(C)O)Cc1cccc(Cl)c1F	FECH inh active
CCCCOc1ccc(S(=O)(=O)N2CCN(c3nc(C)cc(N4CCCC4)n3)CC2)cc1	FECH inh active
COCCNc1nc(Nc2ccccc2C)c2cnn(-c3ccccc3)c2n1	none
CCN1C(SCC(=O)Nc2cc(C)cc(C)c2)=NS(=O)(=O)c2ccccc21	FECH inh active
CCn1c(=O)n(Cc2ncc(C)c(OC)c2C)c(=O)c2cnc(-c3ccc(Cl)cc3)nc21	none
CC(=O)NCCc1cn(Cc2nc(-c3ccco3)oc2C)cn1	none
COc1ccc(OC)c(S(=O)(=O)NCc2nc3cccnc3n2C2CCCCC2)c1	none
CCOC(=O)c1cc2n(n1)CC(C)(C(=O)NCCC(C)C)N(c1cc(OC)cc(OC)c1)C2=O (stereo not given)	none
Cc1ccc(C2=CC(c3ccc(Cl)cc3)n3nc(NC(=O)C(C)C)nc3N2)cc1 (stereo not given)	none
Cc1cc(C)cc(NC(=O)CN2C(=O)CN(C)C(=O)c3ccccc32)c1	none
CCCc1cc(=O)n2[nH]c(CNc3ccccc3CC)nc2n1	FECH inh active
CC(C)c1noc(C2CCCN2Cc2ncccc2C(=O)O)n1 (stereo not given)	none
Cc1ccc(S(=O)(=O)Nc2cnc(N3CC=C(c4ccccc4C)CC3)c(C(=O)O)c2)cc1	FECH inh active
Cc1ccc2cc(-c3noc(CCC(=O)Nc4cccc(C)c4C)n3)c(=O)[nH]c2c1	none
CN(C)C(=O)c1ccc(-c2ccc(COCCN)cc2)cc1	FECH inh active
COc1ccc(Cl)cc1S(=O)(=O)NCCn1c(-c2ccc(F)cc2)nc2cccnc21	none
CCc1csc(CNC(=O)c2ncc[nH]2)n1	FECH inh active
Cc1ccc(C2=CC(c3ccc(F)cc3)n3nc(NS(C)(=O)=O)nc3N2)cc1 (stereo not given)	none
CN(C)c1nc2c(c(=O)[nH]1)CCN(C(=O)C1[C@@H]3[C@H]4CC[C@H](C4)[C@H]13)CC2 (stereo not given in full)	none
Cc1cc(CC(=O)N2CCNCC2C(=O)N2CCN(C)CC2)on1 (stereo not given)	none
Cc1ccc(C2=CC(c3ccc(Cl)cc3)n3nc(NC(=O)c4cccc(Cl)c4)nc3N2)cc1 (stereo not given)	none
CCOC(=O)CCc1c(C)nc2nc(CNc3ccccc3OCC)[nH]n2c1=O	none
Cc1c(Cl)cccc1NCc1nc2nc(C(C)C)cc(=O)n2[nH]1	FECH inh active
CCc1ccc2c(c1)-c1ccccc1S(=O)(=O)N2CC(=O)N1CCN(CC)CC1	FECH inh active
Cc1ccc(-n2c(CN3CCN(S(=O)(=O)c4ccc(F)cc4)CC3)nc3cccnc32)cc1	none
COc1ccc(NC(=O)c2cc(-c3ccc(OC)c(S(N)(=O)=O)c3)n[nH]2)cc1	none
Cc1cccc(C)c1OC1CN(C(=O)c2cn(CC3CCCNC3)nn2)C1 (stereo not given)	none
Cc1ccc(N2C(=O)N(CC(=O)NC3CCCCC3)c3ccccc3S2(=O)=O)c(C)c1	none
Cc1ccc(C(C)NC(=O)CN2CCC(O)(CN3CCCC3)CC2)cc1 (stereo not given)	FECH inh active
CCc1ccc(NCc2cc(=O)n3[nH]c(NCc4ccc(OC)cc4)nc3n2)cc1	none
CCN(Cc1ccccc1)S(=O)(=O)c1ccc2c(c1)CCN2C(=O)CCC(=O)N1CCCCCC1	none
COc1ccc(Nc2c(-c3ccc4c(c3)CCCC4)c(=O)c2=O)c(OC)c1	FECH inh active
Cc1ccnc(N2CCOc3c(O)cc(-c4ccccc4C)cc3C2)n1	none
O=C(CN1CCN(Cc2ccc(F)cc2Cl)S1(=O)=O)Nc1ccc(F)c(Cl)c1	none
Cc1nc2nc(C)c(NC(=O)Nc3cccc(Cl)c3)c(=O)n2[nH]1	none
